Screens deposited in PubChem BioAssay by National Center for Advancing Translational Sciences (NCATS).
An excerpt weighted towards active compounds, which were near 7.9% of everything screened.
FMDV inh: antivirals against foot and mouth disease virus | Potency, µM (titrated, usually from 57.9 µM), for the others: at the top dose activity change, negative = inhibition, most hits filed as inhibitors | AID 1159524 | 410,000 tested, 1.2% active | FMDV antiviral cell-based qHTS; calls by dose curve; tested in HEK293T cells; also: read-out not given here; potency is read from the fitted curve at half-maximal effect; nearly all actives have a fitted effect of over 45% in size
Marburg entry inh: inhibitors of Marburg virus binding or cell entry. Marburg virus pseudotyped entry inhibition, cell reporter. Potency, µM (doses to about 37.8 µM), inactives show top-dose activity change, negative = inhibition, most hits filed as inhibitors. 300,000 tested, 1.8% active. AID 540276; calls by dose curve; tested in HEK293 cells; also: potency is read from the fitted curve at half-maximal effect
HCV inh: blocks hepatitis C virus. 340,000 tested, 3.4% active. AID 651820. Huh7.5.1 HCVcc-Cre infection, luciferase reporter, 44 h. Potency, µM (doses to about 41.8 µM), for inactives: top-dose activity change, negative = inhibition, most hits filed as inhibitors; active = well fitted inhibition curve with a large enough effect; inconclusive = small, poorly fitted or top-dose-only effect, or another doubt; inactive = no such curve, though single readings can be large or run the other way; also: potency is read from the fitted curve at half-maximal effect
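Cells seeded at 1,000/well and cultured 4 h, then compounds added followed by HCVcc-Cre virus (~0.5 moi). After 44 h further culture, luciferase substrate was added, plates held 15 min at room temperature, and luminescence read for 15 sec.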
Lassa entry inh: blocks Lassa virus binding to or entry into cells; Lassa virus pseudotype entry inhibition, cell reporter; Potency, µM (series often up to 37.9 µM), for the others: at the highest dose activity change, negative = inhibition, actives largely listed as inhibitors; 300,000 tested, 1.2% active; AID 540256; calls by dose curve; tested in HEK293 cells; also: potency is read from the fitted curve at half-maximal effect; nearly all actives have a fitted effect of over 50% in size
HCMV inh: inhibitors of human cytomegalovirus; HFF cells, HCMV-luciferase reporter, 72 h; active compounds read low; activity change, negative = inhibition, % at 57.5 µM; 410,000 tested, 4.5% active; AID 1259415; in the data active = activity change below about -60%; inconclusive = no clear call, values can overlap the other calls; inactive = above about -39%
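Compounds were evaluated in HFFs infected with an HCMV luciferase reporter virus (MOI 1 PFU/cell). Luciferase in lysates collected 72 h post infection served as the replication measure.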
* hit, by the source's call; ? = inconclusive; nt = no result given; ! = not active in a repeat; [ ] = dose if it differs, or a comment. % is scaled to controls: 0 for no effect and ±100 for the full control effect.

SMILES	FMDV inh	Marburg entry inh	HCV inh	Lassa entry inh	HCMV inh
CCc1nn2c(=O)c(S(=O)(=O)Nc3ccc(OC)c(Cl)c3)c(C)nc2s1	-9%	?	nt	17%[46.1 µM]	-14
COc1ccc(C(=O)Nc2cc(S(=O)(=O)c3ccc(Cl)cc3)c(O)c(C)c2C)cc1	48%	10%[46.1 µM]	nt	16%[46.1 µM]	-34
CCOc1ccccc1NC(=O)CSc1c(C)cnc2c1c(=O)n(C)c(=O)n2C	?	nt	nt	27%[46.1 µM]	-7
CCNC(=O)CN(c1ccc(C)cc1)S(=O)(=O)c1ccccc1	19%	-25%[46.1 µM]	-10%	1%	-83*
COc1ccccc1NC(=O)COC(=O)c1cc([N+](=O)[O-])ccc1N1CCCC1	?	nt	13µM*	nt	-30
COc1cc(/C=C2/C(=O)CNC2=O)ccc1O	-7%	4%	13%	?	57
Cc1ccc(NC(=O)C2CCCN(c3ncnc4onc(C)c34)C2)cc1Cl (stereo unspecified)	20µM*	nt	nt	3%[46.1 µM]	-3
CCC(C(=O)N1CCN(C(=O)c2ccco2)CC1)c1ccccc1 (stereo unspecified)	0%	3%	-6%	-8%	32
Cc1ccc(S(=O)(=O)Nc2cccc(S(=O)(=O)N3CCCC3)c2)cc1C	44%	-1%	-22%	-24%	-26
Cc1cccc(N2CCN(CCNC(=O)Nc3ccc(Cl)cc3)CC2)c1C	0%	7%[46.1 µM]	nt	14%[46.1 µM]	-99*
Oc1ccc(Br)cc1-c1cc(-c2ccccc2)n[nH]1	4%	-25%	?	-11%	100
O=C(/C=C/c1ccccc1)c1ccccc1	?	-4%	10µM*	0%	-17
CCCCOc1ccc(C(=O)NCC(=O)N2CCN(Cc3ccc4c(c3)OCO4)CC2)cc1	0%	-20%	?	0%	-68*
COc1cccc(CNC(=O)c2cnc(N3CCCCC3)c3ccccc23)c1	-20%	nt	nt	-3%[46.1 µM]	23
C=C[C@H](Cc1ccccc1)N(Cc1ccccc1)S(=O)(=O)N(Cc1ccccc1)[C@H](C=C)Cc1ccccc1	?	nt	-3%[8.37 µM]	nt	-86*
COc1ccc(NC(=O)c2c(C)oc3ccc(O)c(CN4CCCCCC4)c23)cc1	-11%	?	nt	?	-67*
Cc1[nH]nc(-c2ccc(OCc3cnn(-c4ccccc4)c3)cc2O)c1Oc1ccc(F)cc1	-23%	-4%	?	-2%	-76*
O=C(Nc1cc(Sc2nc3ccccc3s2)cc([N+](=O)[O-])c1)c1ccccc1F	-11%	?	10µM*	?	1
CC(C)(C)c1ccc(C(=O)NNC(=S)NC(=O)c2cccnc2)cc1	5%	?	?	?	?
COc1ccc(-c2cn3nc(N4CCCC(C(=O)NCc5ccccc5C)C4)sc3n2)cc1 (stereo unspecified)	-3%	nt	nt	-1%[46.1 µM]	0
O=C(/C=C/c1ccccc1)Nc1nc2n(n1)C(c1ccc(F)cc1)C=C(c1ccccc1)N2 (stereo unspecified)	-10%	5%[46.1 µM]	nt	-29%[46.1 µM]	-12
CC(C)CN(C(=O)COC(=O)CSc1ccccc1F)c1c(N)n(Cc2ccccc2)c(=O)[nH]c1=O	-18%	?	7%	1%	4
CC(=O)Nc1ncnc2c1c(-c1ccc(Cl)cc1)nn2C(C)(C)C	-18%	nt	12%	nt	-20
Cc1noc(NS(=O)(=O)c2ccc(NC(=O)c3ccc(Br)cc3)cc2)c1C	15%	nt	nt	7%[46.1 µM]	2
Cc1noc2ncnc(N3CCN(c4cccc(Cl)c4)CC3)c12	25µM*	nt	10µM*	nt	-72*
SMILES	FMDV inh	Marburg entry inh	HCV inh	Lassa entry inh	HCMV inh
CCSC1=C(C#N)[C@@H](c2cccs2)C(C(=O)OC)=C(C)N1	nt	26%	nt	nt	nt
CS(=O)(=O)c1cccc(C(=O)Nc2ccc(S(=O)(=O)N3CCCCC3)cc2)c1	-14%	4%	4.5µM*	1%	-63*
Nc1ccc(N(c2ccccc2)c2ccc(N)cc2)cc1	?	?	10µM*	-17%	?
CCCCCCCCCCCCCCCC[n+]1ccc(C(N)=O)cc1	?	-16%	7%	?	-86*
O=C(NN=C1CCCC1)c1[nH]c2ccc(Br)cc2c1-c1ccccc1	-13%	8.9µM*	-11%	?	-91*
Cc1nn(C(C)(C)C)c(OC(=O)c2ccc3c(c2)OCO3)c1S(=O)(=O)c1ccccc1	?	?	-1%	8.9µM*	-23
